{"source": "paper PMC5540273", "about": "(PLoS ONE, 2017);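 also: KINOMEscan kinase panel screen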", "data": [{"tested_on": "NDR2", "details": "concentration: 1 μM, replicates: in singlicate; n = 1", "units": {"%Inh": "%"}, "values": [{"smiles": "Cn1ccc2ncnc(Oc3ccc(NC(=O)Nc4ccccc4)cc3)c21", "%Inh": 0}, {"smiles": "COc1cccc(NC(=O)NC2CCN(c3ccnc(Nc4ccc(F)cc4)n3)C2)c1", "note": "(centres unmarked) [GSK1379721]", "%Inh": 27}, {"smiles": "Cc1ccccc1-n1cnc2c(N)ncnc21", "note": "[SKF-97510]", "%Inh": 20}, {"smiles": "COc1ccccc1CNC(=O)c1cc(C(=O)c2ccccc2C)c[nH]1", "note": "[GSK364507]", "%Inh": 0}, {"smiles": "Cn1cncc1-c1ccc2ncnc(Nc3ccc(OCc4ccccc4)cc3)c2c1", "note": "[GW320571]", "%Inh": 0}, {"smiles": "O=C1NC(=O)C(N2CCc3ccccc32)=C1c1ccccc1Cl", "note": "[SB-373598]", "%Inh": 0}, {"smiles": "COc1ccc(Nc2nccc(-c3cccc(NC(=O)c4cc5cc(F)ccc5[nH]4)c3)n2)cc1", "note": "[GSK1229782]", "%Inh": 34}, {"smiles": "Cc1c(O)cccc1Nc1ccnc2ccc(C(F)(F)F)cc12.Cl", "note": "[GW466413]", "%Inh": 0}, {"smiles": "CC1=C(C(=O)Nc2cc3cn[nH]c3cc2F)C(c2ccc(C(F)(F)F)cc2)CC(=O)N1", "note": "(centres unmarked) [GSK429286]", "%Inh": 0}, {"smiles": "COC(=O)c1c(-c2ccccc2)c2cc(C(=O)O)ccc2c(=O)n1Cc1ccccc1", "%Inh": 0}, {"smiles": "COc1ccc2nc(-c3cccc(C)n3)nc(Nc3ccncc3)c2c1", "note": "[GSK204919]", "%Inh": 0}, {"smiles": "Cc1cc(-c2ccc3c(c2)CC[C@@H](N[C@@H](C)c2ccccc2)C3)cnc1N.Cl", "note": "[GW412617]", "%Inh": 0}, {"smiles": "O=C(Nc1ccccc1)Nc1cccc(Oc2ccc3nccn3n2)c1", "%Inh": 0}, {"smiles": "Cc1nnc(-c2ccc3occ(-c4ccc(S(C)=O)cc4)c3c2)[nH]1", "note": "(centres unmarked)", "%Inh": 0}, {"smiles": "Fc1cc(Cl)ccc1Nc1ccnc2cc(-c3ccc(CN4CCCCC4)o3)ccc12", "note": "[GW560116]", "%Inh": 18}, {"smiles": "O=C(Nc1n[nH]c2nc(-c3nccs3)c(Br)cc12)C1CC1", "note": "[SB-742251]", "%Inh": 0}, {"smiles": "Cc1cccc(-c2nc(Nc3ccc4[nH]ncc4c3)c3ccccc3n2)n1", "note": "[GW857175]", "%Inh": 5}, {"smiles": "CSc1nn2c(=O)cc(N3CCOCC3)nc2n1Cc1cccc(C(F)(F)F)c1C", "note": "[GSK2363608]", "%Inh": 0}, {"smiles": "O=C(Nc1n[nH]c2nc(-c3nccs3)c(Br)cc12)C1CCCC1", "note": "[SB-742609]", "%Inh": 0}, {"smiles": "CS(=O)(=O)c1ccc(-c2c(-c3ncn[nH]3)sc(N3CCOCC3)c2C#N)cc1", "%Inh": 0}, {"smiles": "Cc1cccc(-c2nc(Nc3ccncc3)c3ccccc3n2)n1", "note": "[GW855857]", "%Inh": 6}, {"smiles": "CC(=O)Nc1nc2cnc(Nc3cc(NC(=O)c4cccc(CCC#N)c4)ccc3C)nc2s1", "%Inh": 22}, {"smiles": "COc1cc2nccc(Nc3ccc(NC(=O)c4ccc(C)cc4)c(O)c3)c2cc1OC.Cl", "note": "[GW440132]", "%Inh": 0}, {"smiles": "Cc1ccc(NC(=O)Nc2cc(C(C)(C)C)nn2-c2ccccc2)cc1", "note": "[GSK1014915]", "%Inh": 0}, {"smiles": "COC(=O)c1c(-c2ccccc2)c2cc(OC)ccc2c(=O)n1Cc1ccccc1", "%Inh": 3}, {"smiles": "CCCc1ccc(S(=O)(=O)NC2CCN(c3ccnc(Nc4ccc(F)cc4)n3)C2)cc1", "note": "(centres unmarked) [GSK1379715]", "%Inh": 0}, {"smiles": "Cn1ccc2ncnc(Oc3ccc(Nc4nc5ccccc5[nH]4)cc3)c21", "%Inh": 10}, {"smiles": "O=S(=O)(c1ccc(-c2ccnc3[nH]ccc23)cc1)N1CCCC1", "note": "[GSK846226]", "%Inh": 38}, {"smiles": "O=C(O)COc1ncnc2cc(-c3ccc4[nH]ncc4c3)sc12", "%Inh": 0}, {"smiles": "Cc1cccc(-c2nc(Nc3cccc(C(N)=O)c3)c3ccccc3n2)n1", "note": "[GW876019]", "%Inh": 0}, {"smiles": "O=c1cc(N2CCOCC2)nc2n(Cc3cccc(Cl)c3Cl)ccn12", "note": "[GSK2286295]", "%Inh": 0}, {"smiles": "COc1cccc(-c2cc(-c3c[nH]nc3-c3ccccn3)ccn2)c1", "note": "[GW680338]", "%Inh": 19}, {"smiles": "COc1ccc(CNC(=O)NC2CCN(c3ccnc(Nc4cc(OC)c(OC)c(OC)c4)n3)C2)cc1", "note": "(centres unmarked) [GSK1379748]", "%Inh": 44}, {"smiles": "Cc1ccc(-c2cc(-c3c[nH]nc3-c3ccccn3)ccn2)cc1", "note": "[GW684088]", "%Inh": 47}, {"smiles": "Cl.O=C(Nc1cccc(-c2nn3ncccc3c2-c2ccnc(Nc3cccnc3)n2)c1)c1c(F)cccc1F", "note": "[GSK312879]", "%Inh": 0}, {"smiles": "Nc1nc(-c2nccs2)c(-c2ccnc3ccccc23)s1", "note": "[GW693542]", "%Inh": 30}]}, {"tested_on": "NEK10", "details": "concentration: 1 μM, replicates: in singlicate; n = 1", "units": {"%Inh": "%"}, "values": [{"smiles": "Cn1ccc2ncnc(Oc3ccc(NC(=O)Nc4ccccc4)cc3)c21", "%Inh": 18}, {"smiles": "COc1cccc(NC(=O)NC2CCN(c3ccnc(Nc4ccc(F)cc4)n3)C2)c1", "note": "(centres unmarked) [GSK1379721]", "%Inh": 0}, {"smiles": "Cc1ccccc1-n1cnc2c(N)ncnc21", "note": "[SKF-97510]", "%Inh": 0}, {"smiles": "COc1ccccc1CNC(=O)c1cc(C(=O)c2ccccc2C)c[nH]1", "note": "[GSK364507]", "%Inh": 6}, {"smiles": "Cn1cncc1-c1ccc2ncnc(Nc3ccc(OCc4ccccc4)cc3)c2c1", "note": "[GW320571]", "%Inh": 3}, {"smiles": "O=C1NC(=O)C(N2CCc3ccccc32)=C1c1ccccc1Cl", "note": "[SB-373598]", "%Inh": 18}, {"smiles": "COc1ccc(Nc2nccc(-c3cccc(NC(=O)c4cc5cc(F)ccc5[nH]4)c3)n2)cc1", "note": "[GSK1229782]", "%Inh": 40}, {"smiles": "Cc1c(O)cccc1Nc1ccnc2ccc(C(F)(F)F)cc12.Cl", "note": "[GW466413]", "%Inh": 16}, {"smiles": "CC1=C(C(=O)Nc2cc3cn[nH]c3cc2F)C(c2ccc(C(F)(F)F)cc2)CC(=O)N1", "note": "(centres unmarked) [GSK429286]", "%Inh": 7}, {"smiles": "COC(=O)c1c(-c2ccccc2)c2cc(C(=O)O)ccc2c(=O)n1Cc1ccccc1", "%Inh": 9}, {"smiles": "COc1ccc2nc(-c3cccc(C)n3)nc(Nc3ccncc3)c2c1", "note": "[GSK204919]", "%Inh": 3}, {"smiles": "Cc1cc(-c2ccc3c(c2)CC[C@@H](N[C@@H](C)c2ccccc2)C3)cnc1N.Cl", "note": "[GW412617]", "%Inh": 63}, {"smiles": "O=C(Nc1ccccc1)Nc1cccc(Oc2ccc3nccn3n2)c1", "%Inh": 0}, {"smiles": "Cc1nnc(-c2ccc3occ(-c4ccc(S(C)=O)cc4)c3c2)[nH]1", "note": "(centres unmarked)", "%Inh": 0}, {"smiles": "Fc1cc(Cl)ccc1Nc1ccnc2cc(-c3ccc(CN4CCCCC4)o3)ccc12", "note": "[GW560116]", "%Inh": 5}, {"smiles": "O=C(Nc1n[nH]c2nc(-c3nccs3)c(Br)cc12)C1CC1", "note": "[SB-742251]", "%Inh": 0}, {"smiles": "Cc1cccc(-c2nc(Nc3ccc4[nH]ncc4c3)c3ccccc3n2)n1", "note": "[GW857175]", "%Inh": 54}, {"smiles": "O=C(Nc1n[nH]c2nc(-c3nccs3)c(Br)cc12)C1CCCC1", "note": "[SB-742609]", "%Inh": 15}, {"smiles": "CS(=O)(=O)c1ccc(-c2c(-c3ncn[nH]3)sc(N3CCOCC3)c2C#N)cc1", "%Inh": 36}, {"smiles": "Cc1cccc(-c2nc(Nc3ccncc3)c3ccccc3n2)n1", "note": "[GW855857]", "%Inh": 0}, {"smiles": "CC(=O)Nc1nc2cnc(Nc3cc(NC(=O)c4cccc(CCC#N)c4)ccc3C)nc2s1", "%Inh": 13}, {"smiles": "COc1cc2nccc(Nc3ccc(NC(=O)c4ccc(C)cc4)c(O)c3)c2cc1OC.Cl", "note": "[GW440132]", "%Inh": 0}, {"smiles": "Cc1ccc(NC(=O)Nc2cc(C(C)(C)C)nn2-c2ccccc2)cc1", "note": "[GSK1014915]", "%Inh": 19}, {"smiles": "COC(=O)c1c(-c2ccccc2)c2cc(OC)ccc2c(=O)n1Cc1ccccc1", "%Inh": 0}, {"smiles": "CCCc1ccc(S(=O)(=O)NC2CCN(c3ccnc(Nc4ccc(F)cc4)n3)C2)cc1", "note": "(centres unmarked) [GSK1379715]", "%Inh": 3}, {"smiles": "Cn1ccc2ncnc(Oc3ccc(Nc4nc5ccccc5[nH]4)cc3)c21", "%Inh": 0}, {"smiles": "O=S(=O)(c1ccc(-c2ccnc3[nH]ccc23)cc1)N1CCCC1", "note": "[GSK846226]", "%Inh": 15}, {"smiles": "O=C(O)COc1ncnc2cc(-c3ccc4[nH]ncc4c3)sc12", "%Inh": 48}, {"smiles": "Cc1cccc(-c2nc(Nc3cccc(C(N)=O)c3)c3ccccc3n2)n1", "note": "[GW876019]", "%Inh": 12}, {"smiles": "O=c1cc(N2CCOCC2)nc2n(Cc3cccc(Cl)c3Cl)ccn12", "note": "[GSK2286295]", "%Inh": 0}, {"smiles": "COc1cccc(-c2cc(-c3c[nH]nc3-c3ccccn3)ccn2)c1", "note": "[GW680338]", "%Inh": 4}, {"smiles": "COc1ccc(CNC(=O)NC2CCN(c3ccnc(Nc4cc(OC)c(OC)c(OC)c4)n3)C2)cc1", "note": "(centres unmarked) [GSK1379748]", "%Inh": 6}, {"smiles": "Cc1ccc(-c2cc(-c3c[nH]nc3-c3ccccn3)ccn2)cc1", "note": "[GW684088]", "%Inh": 0}, {"smiles": "Cl.O=C(Nc1cccc(-c2nn3ncccc3c2-c2ccnc(Nc3cccnc3)n2)c1)c1c(F)cccc1F", "note": "[GSK312879]", "%Inh": 7}, {"smiles": "Nc1nc(-c2nccs2)c(-c2ccnc3ccccc23)s1", "note": "[GW693542]", "%Inh": 19}]}]}
